A selection: hits, their analogues and other compounds. The true share with any hit is near 7.5%.
ELG1 genotox: induces genotoxicity in HEK293T cells with luciferase-tagged ELG1 | HEK293T ELG1-luciferase reporter, luminescence, 16 h | Potency, µM (doses to about 46 µM), for inactives: at the top dose activity change, positive = activation, actives largely listed as activators | hit rate 1.3% among 330,000 | AID 504466; note: % of control where 0% means no effect; nearly all actives have a fitted effect of over 60% in size
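Genotoxicity was scored as increased ELG1-luciferase reporter signal, measured by ONE-Glo luminescence (30 min, room temperature). Compound or vehicle exposure of the HEK293T reporter cells lasted 16 hr at 37°C.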
SMN2 splice up: enhancers of SMN2 splice variant expression; AID 1458; hit rate 2.8% among 210,000; HEK293 SMN2-luciferase splicing reporter, luminescence, 30-36 h; Potency, µM (highest dose often 46.1 µM), without a hit: top-dose activity change, positive = activation, actives largely listed as activators; note: % of control where 0% means no effect; nearly all actives have a fitted effect of over 55% in size
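HEK293 cells carry an SMN2 […]–luciferase reporter in which exon 7 inclusion puts luciferase in frame. Cells were plated 10-12 h before compound addition, then incubated 30-36 h at 37C. ONE-Glo luminescence was read; sodium butyrate at 4.5 mM final served as control.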
NPC1 prom act: NPC1 promoter activation; Huh7 NPC1 promoter luciferase reporter, 24 h; Potency, µM (series often up to 9.22 µM), for the others: at the top dose activation, hits mostly activators; hit rate 2.4% among 320,000; note: % of control where 0% means no effect; nearly all actives have a fitted effect of over 60% in size
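Cells: Huh7 expressing luciferase under the NPC1 promoter, 1500/well. Seeded 2 h, compound added, incubated 24 h at 37 °C. Luciferase reagent, 10 min ambient, then luminescence.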
Luc counter: Kinase-Glo luciferase inhibition (counter-screen); Kinase-Glo luciferase, ATP luminescence, 8 min; Q27757; Potency, µM (doses to about 38.3 µM), inactives show at the top dose activity change, negative = inhibition, actives largely listed as inhibitors; hit rate 0.28% among 200,000; note: % is set by controls: 0 for no effect and ±100 for the full control effect; nearly all actives have a fitted effect of over 60% in size
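Substrate mix (final 50 mM imidazole pH 7.2, 50 mM KCl, 7 mM MgCl2, 10 uM ATP, 0.01% Tween 20, 0.05% BSA) plus pin-tool compound, then Kinase-Glo detection mix; 8 min ambient, luminescence read.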
Rab9 promoter act: activates the Rab9 promoter; Potency, µM (doses to about 9.22 µM), for the others: top-dose activation, negative = inhibition, hits mostly activators; hit rate 2.8% among 320,000; Huh7 Rab9 promoter-luciferase reporter, luminescence, 24 h; note: % of control where 0% means no effect; nearly all actives have a fitted effect of over 60% in size
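Using Huh7 cells stably transfected with Rab9 promoter–luciferase, compounds were incubated 24 h at 37 °C, 5% CO2; luciferase luminescence was read 10 min after reagent addition.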
FLuc counter: inhibits or activates purified firefly luciferase, miR-21 counter-screen; purified FLuc, Km substrates, luminescence inhibition; Potency, µM (doses to about 57.5 µM), without a hit: at the top dose activity change, negative = inhibition, usual class: inhibitors; hit rate 6.9% among 360,000;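 note: plate controls were vehicle for no effect and reference inhibitor for full effect; nearly all actives have a fitted effect of over 55% in size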
Target sequence (P08659 whole entry, looked up): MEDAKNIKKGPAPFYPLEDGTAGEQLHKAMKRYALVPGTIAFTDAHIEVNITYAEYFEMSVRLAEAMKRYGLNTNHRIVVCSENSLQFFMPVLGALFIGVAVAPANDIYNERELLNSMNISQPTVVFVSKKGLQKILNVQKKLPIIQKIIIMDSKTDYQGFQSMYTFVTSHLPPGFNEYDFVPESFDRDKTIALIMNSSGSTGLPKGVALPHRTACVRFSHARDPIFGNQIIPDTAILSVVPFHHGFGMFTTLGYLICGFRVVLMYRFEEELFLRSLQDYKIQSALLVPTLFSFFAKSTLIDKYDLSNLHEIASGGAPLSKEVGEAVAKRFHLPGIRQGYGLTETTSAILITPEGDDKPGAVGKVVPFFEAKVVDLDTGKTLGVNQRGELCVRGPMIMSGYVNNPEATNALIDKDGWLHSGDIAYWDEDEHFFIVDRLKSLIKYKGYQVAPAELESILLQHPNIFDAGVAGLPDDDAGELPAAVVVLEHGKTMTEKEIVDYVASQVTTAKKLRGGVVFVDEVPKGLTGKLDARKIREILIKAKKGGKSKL
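Biochemical qHTS of compounds, final roughly 60 µM downward over six points, against 10 nM purified firefly luciferase using Km concentrations of substrates (10 uM D-luciferin, 10 uM ATP) in Tris acetate pH 7.5 buffer; luminescence output.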
Starred values were filed as active, the others as inactive; ? = inconclusive; · = no result shown; [ ] = dose if it differs, or a comment. Calls come from the whole dose curve; as a rule, active = well fitted curve in the direction sought with a large enough effect; inconclusive = small, poorly fitted or top-dose-only effect, or another doubt; inactive = no such curve, though single readings can be large; an effect the other way counts as inactive or inconclusive. Potency is the fitted concentration of half-maximal effect.

SMILES	ELG1 genotox	SMN2 splice up	NPC1 prom act	Luc counter	Rab9 promoter act	FLuc counter
Cc1cccc(NC(=O)C2CC(O)CN2C(=O)Oc2ccccc2)c1 (stereo unspecified)	-2%	·	-7%	·	0%	-1%
CCc1nn(CC(=O)NCc2ccco2)c(=O)c2cc3cc(F)ccc3n12	·	9%	·	·	·	-2%
COc1ccc(/C=C/C(=O)c2ccc(NC(=O)c3cccs3)cc2)cc1OC	?	16µM*	?	4%	?	13µM*
Cc1ccc(Nc2nc(CSc3nnc(-c4ccc(F)cc4)n3C)cs2)cc1	16%	10µM*	?	2%	?	1.3µM*
CCOC(=O)c1c(/N=C/N(C)C)sc(/C=N/Nc2ccccc2)c1-c1ccccc1Cl	-2%	·	-3%	·	2%	12µM*
COc1cc2ccccc2cc1C(=O)Nc1ccc(N2CCN(C)CC2)cc1	14µM*	50%	?	-2%	3.5µM*	4.8µM*
COc1cc(NS(=O)(=O)c2cc3c(cc2C)n(C)c(=O)c(=O)n3C)cc(OC)c1	·	·	·	·	·	0%
C/C(=N\NC(=O)c1cccs1)c1ccc2ccccc2c1	9%	·	?	·	?	-16%
O=[N+]([O-])c1ccc2oc(-c3ccccc3)nc2c1	?	16µM*	?	-13%	2.2µM*	?
CC(=O)c1cccc(-c2csc(N3CCC(C(N)=O)CC3)n2)c1	14%	·	1.3µM*	·	0.4µM*	17µM*
CCCCC(=O)Nc1ccc(C(=O)c2ccccc2)cc1	12%	3%	8%	3%	24%	?
Cc1c(-c2nc(-c3ccccc3F)no2)nnn1-c1cc(F)ccc1F	·	·	·	·	·	0.17µM*
O=C(NC1CCCCC1)c1ccc(Cn2c(SCc3ccccc3F)nc3cccnc32)cc1	·	·	·	·	·	8.5µM*
Brc1ccc(-n2cnc(-c3ccccc3)c2)cc1	?	·	1.4µM*	·	0.56µM*	0.95µM*
COc1cc(C2NC(=O)C(C#N)=C(S)N2c2ccc(C)cc2)ccc1OC(C)C (stereo unspecified)	?	-31%	1%	2%	0%	15µM*
Cn1c(=O)c2c(nc3n(-c4ccc(O)cc4)c(-c4ccc(Br)cc4)cn23)n(C)c1=O	·	-8%	·	·	·	2%
CC1=C(C(=O)Nc2ccc(CC(=O)NCc3ccccc3C)cc2)SCCO1	?	·	17%	·	?	2.4µM*
O=C(COc1ccc(Cl)cc1)NCCc1csc(-c2ccc(F)cc2)n1	·	·	·	·	·	-1%
COc1ccc(-c2cc(-c3cc(C)ccc3O)[nH]n2)cc1	?	·	-23%	1%	-36%	12µM*
CCC1Oc2ccccc2N(CC(=O)NCCN2C(C)CCCC2C)C1=O (stereo unspecified)	-1%	10µM*	-1%	1%	-1%	0%
COc1ccc(NC(=O)Nc2ccc(Br)cn2)cc1	18%	?	3.5µM*	1%	2.8µM*	-17%
COC(=O)c1oc2ccc(OC)cc2c1N	12%	?	13%	-2%	29%	21µM*
CCOC(=O)C1CCN(C(=O)c2cc3cc(C)ccc3[nH]2)CC1	?	·	2.8µM*	·	3.2µM*	-15%
O=c1oc(-c2cccnc2)nc2ccccc12	0%	-13%	-3%	-5%	4%	3%
COc1cccc(OC)c1C(=O)Nc1nc(-c2ccccc2)cs1	-2%	·	-8%	·	-5%	1%
SMILES	ELG1 genotox	SMN2 splice up	NPC1 prom act	Luc counter	Rab9 promoter act	FLuc counter
CCOC(=O)c1sc(NC(=O)c2ccccc2)cc1C	1.3µM*	11µM*	1.6µM*	-13%	0.71µM*	1.1µM*
CS/C(N)=N/N=C/c1ccc2c(c1)OCO2	?	·	?	·	2.8µM*	8.5µM*
CC(C)c1ccc(/C=N/NC(=O)CC(=O)NCc2ccccc2)cc1	5%	30%	-8%	-1%	-3%	?
CC(C)c1ccc(NC2CCCN(C(=O)CSc3nncn3C)C2)cc1 (stereo unspecified)	1%	·	2%	·	0%	0%
CCOc1ccc(NC(=O)Nc2ccccc2SC)cc1	?	·	4µM*	11µM*	?	2.7µM*
COc1cc(OC)cc(C(=O)NCCOc2ccccc2)c1	12µM*	26%	1.6µM*	-1%	1µM*	?
CCCN(CCC)Cc1c(C(=O)N/N=C/C(C)=C\c2ccccc2)nnn1-c1nonc1N	-23%	·	-6%	·	0%	-15%
O=S(=O)(O)c1ccc2c(N=Nc3cccc4ccccc34)c(O)c(S(=O)(=O)O)cc2c1	·	-28%[9.22 µM]	·	-17%[7.66 µM]	·	·
O=C(/C=C/c1cccs1)NC(=S)NNC(=O)c1ccccc1O	-8%	-70%	-36%	2%	-41%	?
CCCC[C@]12Cc3ccccc3C(O1)c1c(cc(-c3ccccc3)oc1=O)O2	·	·	-18%[1.84 µM]	·	-15%[1.84 µM]	-19%[11.5 µM]
COc1ccc2c(c1)[C@]1(C)CCC(=O)C[C@H]1CC2	·	1%	·	-2%	·	·
Cc1cccc2nc(COc3ccc(-c4ccccc4)cc3)cn12	10%	·	26%	-29%	?	11µM*
O=C(O)c1ccc(N=N/C(=N\Nc2ccc(C(=O)O)cc2)c2ccccc2)cc1	12%	·	?	·	?	17µM*
COc1ccccc1NC(=O)N1CCCC1C(=O)NCc1ccccc1F (stereo unspecified)	13%	6.3µM*	1%	-5%	-8%	-2%
Cc1c(C(=O)O)oc2c(F)cccc12	0%	7%	-3%	3%	-3%	-20%
CC(C)C(C(=O)NC1CCCC1)N(CC1CCCO1)C(=O)CNS(=O)(=O)c1ccccc1 (stereo unspecified)	0%	·	-2%	·	1%	2%
COc1ccc(Cl)cc1NC(=O)CN(C)C(=O)/C=C/c1ccco1	1%	·	·	·	·	·
CCOc1cc(/C=C(/C#N)c2ccc(F)cc2)ccc1OCc1ccc(C(=O)O)o1	1%	10%	3%	-4%	2%	13µM*
NC(=O)/C(N=Nc1ccccc1)=N/Nc1ccccc1	11%	·	1%	·	-1%	-10%
CCOC(=O)c1c(-c2ccccc2)cn2c(C)cc(C)nc12	16µM*	11µM*	3.2µM*	-1%	2.8µM*	3.4µM*
C=C(C)c1cccc(C(C)(C)NC(=O)NNC(=O)c2ccccc2O)c1	-5%	·	0%	·	-4%	-4%
CCOc1cccc(-c2nc3cc(C)ccc3o2)c1	?	13µM*	13%	-13%	?	0.95µM*

High-throughput results as filed in PubChem.
